Only some compounds are listed: those with a hit (about 6.2% of all), similar ones and a draw of the others.
ATXN2 expr inh – inhibitors of ATXN2 expression. 360,000 compounds, 0.72% hits. HEK-293 ATXN2-luciferase reporter, luminescence, 24 h. AID 1745845. Potency, µM (doses to about 57 µM), for the others: at the top dose activity change, negative = inhibition, hits mostly inhibitors; also: % is scaled to controls: 0 for no effect and ±100 for the full control effect; nearly all actives have a fitted effect of over 55% in size
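ATXN2-luciferase reporter cells (luciferase flanked by upstream and downstream ATXN2 gene portions) were treated 24 h at 37 °C with compounds at up to 57 uM. SteadyGlo luminescence gave expression; GF-AFC fluorescence gave viability.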
S2 tox – reduces viability in counter-screen for ATXN expression inhibitors; Potency, µM (top dose mostly 56.7 µM), actives largely listed as cytotoxic; AID 651635; S2 cells (HEK-293 line with an ATXN2-luciferase reporter) viability, CellTiter-Fluor protease fluorescence, 24 h; 400,000 compounds, 0.49% hits; also: nearly all actives have a fitted effect of over 40% in size
HT1080 IDH1KD tx – toxicity to HT-1080 IDH1 knockdown cells (counter line). HT-1080 IDH1 knockdown viability, ATP luminescence, 48 h. Potency, µM (series often up to 46.1 µM), for the others: at the top dose activity, negative = toxicity, hits mostly cytotoxic. 360,000 compounds, 2% hits;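 also: 0% = DMSO wells and -100% = cell-free medium wells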
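Assay cells: HT-1080 with IDH1 knockdown, 750 per well, RPMI/5% FBS. Exposure: 48 h at 37 °C following 2 h pre-incubation. Read: CellTiter-Glo luminescence; fitted concentration-response, curve class assigned.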
KB-V1 MDR tox – KB-V1 MDR subline cytotoxicity; KB-V1 MDR cells viability, CellTiter-Glo, 72 h; Potency, µM (top dose mostly 46.1 µM), hits mostly cytotoxic; 400,000 compounds, 3.4% hits; also: % is scaled to controls: 0 for no effect and ±100 for the full control effect; nearly all actives have a fitted effect of over 60% in size
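Potencies derive from concentration-effect curves fitted to normalized luminescence (CellTiter-Glo) of KB-V1 cells treated for 72 h at 37 degrees C in phenol-red-free DMEM containing 10% FBS.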
HT1080NT lethal – kills 2HG-producing HT-1080-NT fibrosarcoma cells | HT-1080-NT fibrosarcoma viability, CellTiter-Glo ATP luminescence, 48 h | Potency, µM (top dose mostly 46.1 µM), for inactives: at the top dose activity, negative = less viability, most hits filed as cytotoxic | 360,000 compounds, 1.6% hits | AID 686970;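 also: NT is the 2HG producing partner of a matched IDH1 knockdown line; 0% = DMSO-treated cells and -100% = media-only wells without cells; nearly all actives have a fitted effect of over 55% in size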
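HT-1080-NT; 750 cells/well; 5% FBS RPMI; 48 h compound, 37 degrees C; CellTiter-Glo luminescence; curve fitting and curve-class assignment.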
KB-3-1 tox – kills parental KB-3-1 adenocarcinoma cells | KB-3-1 viability, CellTiter-Glo ATP luminescence, 72 h | Potency, µM (titrated, usually from 46.1 µM), most hits filed as cytotoxic | 400,000 compounds, 1.4% hits; also: % is scaled to controls: 0 for no effect and ±100 for the full control effect; nearly all actives have a fitted effect of over 60% in size
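KB-3-1 parental drug-naive adenocarcinoma cells in DMEM/10% FBS, incubated 72 h at 37 C with pin-transferred compounds across a concentration series. Viability by CellTiter-Glo luminescence; concentration-response curves fitted after normalization.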
Active calls of the source: *; [ ] = dose if it differs, or a comment. Calls follow the shape of the dose curve; as a rule, active = well fitted curve in the direction sought with a large enough effect; inconclusive = small, poorly fitted or top-dose-only effect, or another doubt; inactive = no such curve, though single readings can be large; an effect the other way counts as inactive or inconclusive. Potency is read from the fitted curve at half-maximal effect.

COc1cccc2nc(-c3cccs3)nc(NN3C(=O)C=C(C)C3=O)c12 was read as ATXN2 expr inh 6.11µM*.
`CC1CCCCN1CCNC(=O)c1ccc(Cn2c(SCc3ccccc3)nc3cccnc32)cc1` (stereo not drawn) gave KB-V1 MDR tox inactive and KB-3-1 tox inactive.
Cc1nc(S(=O)(=O)c2ccc(Cl)cc2)nc2c1CCC2 was read as ATXN2 expr inh -10.2%, S2 tox inactive, HT1080 IDH1KD tx 0.2%, KB-V1 MDR tox 14.6µM*, HT1080NT lethal -0.6% and KB-3-1 tox inactive.
`Nc1c(I)cc(I)c(C(=O)N(CCC(=O)O)c2ccccc2)c1I` gave ATXN2 expr inh 2.8% and S2 tox inactive.
O=C(Nc1ccc2c(c1)nc1n2CCSC1)c1ccccc1 was read as ATXN2 expr inh inconclusive, S2 tox inactive, HT1080 IDH1KD tx 0.7%, KB-V1 MDR tox 13µM*, HT1080NT lethal -1.5% and KB-3-1 tox inconclusive.
O=C(Nc1ccc(F)c(F)c1)C1CCN(S(=O)(=O)c2cccc3nonc23)CC1 was read as ATXN2 expr inh -13.8%, S2 tox inactive, HT1080 IDH1KD tx -13.6%, KB-V1 MDR tox 11.6µM*, HT1080NT lethal inconclusive and KB-3-1 tox inconclusive.
For COc1ccc(-c2csc(N3CCN(C(=O)c4ccco4)CC3)n2)cc1 the results were ATXN2 expr inh inconclusive, S2 tox inactive, HT1080 IDH1KD tx -11.4%, KB-V1 MDR tox inactive, HT1080NT lethal -2.2% and KB-3-1 tox inconclusive.
CCc1ccc(CNC(=O)CN2C(=O)c3cccnc3Oc3ccc(C)cc32)cc1 was read as KB-V1 MDR tox inactive and KB-3-1 tox inactive.
`CC(C)(C)C1CCC2(CC1)SCC(=O)N2c1ccccc1` (stereo not drawn) gave ATXN2 expr inh 4.9%, S2 tox inactive, HT1080 IDH1KD tx -4.9%[9.24 µM], KB-V1 MDR tox inactive, HT1080NT lethal -1.0% and KB-3-1 tox inactive.
O=[N+]([O-])c1cc(-c2ncccn2)c([N+](=O)[O-])s1 was read as ATXN2 expr inh inconclusive, HT1080 IDH1KD tx 20.6µM*, KB-V1 MDR tox inconclusive, HT1080NT lethal 16.4µM* and KB-3-1 tox 16.4µM*.
For COc1ccc(S(=O)(=O)N(CC(=O)N2CCOCC2)Cc2ccccc2)cc1C the results were ATXN2 expr inh -4.9%, S2 tox inactive, HT1080 IDH1KD tx -20.3%, KB-V1 MDR tox 2.91µM*, HT1080NT lethal -0.1% and KB-3-1 tox inactive.
`CCOC(=O)c1cc([N+](=O)[O-])c([N+](=O)[O-])cc1NC(C)=O` gave ATXN2 expr inh 6.0%, S2 tox inactive, HT1080 IDH1KD tx inconclusive, KB-V1 MDR tox inactive, HT1080NT lethal 7.31µM* and KB-3-1 tox inconclusive.
Screening COc1ccc(C)cc1-n1c(=O)c2ccccc2c2ccccc2c1=O returned ATXN2 expr inh -29.9%, S2 tox inactive, HT1080 IDH1KD tx -12.0%, KB-V1 MDR tox inactive, HT1080NT lethal -5.2% and KB-3-1 tox inactive.
For O=C1c2ccc3c4c(ccc(c24)C(=O)N1c1cccc(O)c1)C(=O)N(c1cccc(O)c1)C3=O the results were S2 tox inconclusive, HT1080 IDH1KD tx inconclusive, KB-V1 MDR tox inactive, HT1080NT lethal inconclusive and KB-3-1 tox 16.4µM*.
CCOc1cc(/C=N/N=C(\N)c2nonc2N)cc(Br)c1OCc1cccc2ccccc12 was read as ATXN2 expr inh inconclusive, S2 tox inconclusive, HT1080 IDH1KD tx 18.4µM*, KB-V1 MDR tox inconclusive, HT1080NT lethal 23.1µM* and KB-3-1 tox inconclusive.
For CC(=O)N1C=CN(C(C)=O)C(c2cn(C)c3ccccc23)C1c1cn(C)c2ccccc12 (stereo not drawn) the results were ATXN2 expr inh -6.1%, S2 tox inactive, HT1080 IDH1KD tx -5.9%[9.24 µM], KB-V1 MDR tox 23.1µM*, HT1080NT lethal -22.7% and KB-3-1 tox inconclusive.
For CC(C)n1cnc2c(Nc3cccc(F)c3)nc(NCCO)nc21 the results were ATXN2 expr inh -6.5%, S2 tox inactive, HT1080 IDH1KD tx -28.5%, KB-V1 MDR tox inactive, HT1080NT lethal -20.4% and KB-3-1 tox inconclusive.
CCc1ccc(S(=O)(=O)Nc2ccc3oc(C)c(C(=O)OCCOC)c3c2)cc1 was read as ATXN2 expr inh -5.5%, S2 tox inconclusive, KB-V1 MDR tox inactive and KB-3-1 tox inactive.
O=C1c2cccc(NCCNCCO)c2C(=O)c2cccc(NCCNCCO)c21 was read as ATXN2 expr inh 4.47µM*, S2 tox 17.8µM*, HT1080 IDH1KD tx 8.2µM*, KB-V1 MDR tox inactive, HT1080NT lethal inconclusive and KB-3-1 tox inconclusive.
For CN(C)S(=O)(=O)c1cccc(NC(=O)COc2ccccc2C(=O)Nc2ccccc2)c1 the results were S2 tox inconclusive, HT1080 IDH1KD tx inconclusive, KB-V1 MDR tox 16.4µM*, HT1080NT lethal -29.7% and KB-3-1 tox inconclusive.
Screening CCCc1ccc(C(=O)NNC(=O)c2ccc(Cl)cc2)cc1 returned ATXN2 expr inh 9.9%, S2 tox inactive, HT1080 IDH1KD tx 7.1%, KB-V1 MDR tox inactive, HT1080NT lethal -2.9% and KB-3-1 tox inactive.
For N#Cc1c(-c2ccccc2)c(-c2ccccc2)nn(CC(=O)NNC(=O)Nc2ccc(Cl)cc2)c1=O the results were ATXN2 expr inh -28.9%, S2 tox inconclusive, HT1080 IDH1KD tx 5.8µM*, KB-V1 MDR tox inactive, HT1080NT lethal 6.51µM* and KB-3-1 tox 18.4µM*.
COc1ccc(CNc2ccncc2)c(OC)c1OC was read as ATXN2 expr inh 16.6%[2.22 µM], S2 tox inactive, HT1080 IDH1KD tx -8.9%, KB-V1 MDR tox inactive, HT1080NT lethal -16.6% and KB-3-1 tox inactive.
For Cc1cccc(CN2C(=O)c3ccccc3Sc3ccc(C(=O)NCCN4CCOCC4)cc32)c1 the results were ATXN2 expr inh -9.4%, S2 tox inactive, HT1080 IDH1KD tx -29.4%, KB-V1 MDR tox inconclusive, HT1080NT lethal inconclusive and KB-3-1 tox inactive.
`COc1cccc(Oc2nc(C)nc3c2oc2ccccc23)c1` gave ATXN2 expr inh -13.2%, S2 tox inconclusive, KB-V1 MDR tox inactive and KB-3-1 tox inactive.
Cc1cc(C(=O)NCc2nnc3n2CCN(Cc2ccc(F)cc2F)CC3)c(C)o1 was read as S2 tox inactive.
Screening COc1cc(NC(=O)c2cc(Cl)ccc2Cl)ccc1NC(=O)c1cc2ccccc2o1 returned ATXN2 expr inh 31.6µM*, KB-V1 MDR tox inactive and KB-3-1 tox inactive.

Assay outcomes: PubChem BioAssay, National Center for Advancing Translational Sciences (NCATS)
